The entries come from a sample that favours hits as a whole.
Shiga inhibitor: Shiga toxin inhibition; inhibition, % at 38.7 µM; Vero cells, Shiga toxin protein synthesis inhibition reporter; actives 9.2% (n = 290,000); in the data active = inhibition mostly above about 28%, no sharp cut-off; inactive = mostly below about 43%; note: 0% is about no effect
LmPK inhibitor: LmPK (Leishmania mexicana) enzyme inhibition; Q27686; purified LmPK, Kinase-Glo ATP luminescence, 1 h; Potency, µM (doses to about 57.5 µM), inactives show top-dose activity change, negative = inhibition, actives largely listed as inhibitors; actives 0.37% (n = 290,000); note: potency is the fitted concentration of half-maximal effect; % is set by controls: 0 for no effect and ±100 for the full control effect
Target sequence (Q27686 whole entry, looked up): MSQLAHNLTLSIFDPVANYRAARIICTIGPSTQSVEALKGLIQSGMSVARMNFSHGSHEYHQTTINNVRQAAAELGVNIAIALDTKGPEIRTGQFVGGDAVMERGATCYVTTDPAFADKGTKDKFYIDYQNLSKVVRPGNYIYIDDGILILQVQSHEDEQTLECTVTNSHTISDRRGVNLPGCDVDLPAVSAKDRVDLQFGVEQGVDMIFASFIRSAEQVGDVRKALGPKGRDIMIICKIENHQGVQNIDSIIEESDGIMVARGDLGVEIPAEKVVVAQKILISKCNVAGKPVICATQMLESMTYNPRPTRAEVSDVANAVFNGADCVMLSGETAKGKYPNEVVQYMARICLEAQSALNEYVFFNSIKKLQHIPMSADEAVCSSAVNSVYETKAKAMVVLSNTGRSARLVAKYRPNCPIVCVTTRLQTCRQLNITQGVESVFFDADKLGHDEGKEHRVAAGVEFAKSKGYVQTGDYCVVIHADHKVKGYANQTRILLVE
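Screened at intermediate enzyme activity to detect both inhibitors and activators: LmPK at 0.1 nM, with a 0.5 nM enzyme column as activation reference. PEP 0.5 mM, ADP 0.1 mM; ATP detected by luminescence after 1 h.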
NS1 function inh: blocks influenza NS1 protein function; AID 2326; Potency, µM (highest dose often 46.1 µM), without a hit: at the top dose activity, positive = more growth; actives 0.4% (n = 270,000); calls by dose curve; note: potency is the fitted concentration of half-maximal effect; actives are rising curves; nearly all actives have a fitted effect of over 50% in size
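In this qHTS, NS1 from influenza A is expressed in budding yeast, where it slows growth. Cells are switched from glucose to 2% galactose medium (pH 6.0, -URA), treated with compound, and growth recovery is read at OD600.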
Tb PYK inh: T. brucei pyruvate kinase inhibition. actives 0.12% (n = 410,000). Potency, µM (highest dose often 76.8 µM), for inactives: top-dose activity, negative = inhibition, usual class: inhibitors. TbPYK enzyme, Kinase-Glo Plus ATP luminescence, 45 min; note: potency is the fitted concentration of half-maximal effect; % is set by controls: 0 for no effect and ±100 for the full control effect; nearly all actives have a fitted effect of over 50% in size
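Luminescent Kinase-Glo Plus end-point after 45 min room-temperature reaction of T. brucei pyruvate kinase started with 130 uM ADP (final). Buffer TEA 50 mM pH 7.2 with KCl, MgCl2, BSA, Tween-20; titration-based qHTS with fitted concentration-effect curves.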
SARS PLpro yeast: SARS-CoV PLP inhibition in yeast. Potency, µM (highest dose often 32.9 µM), for inactives: top-dose activity, positive = growth rescue, usual class: activators. actives 0.19% (n = 330,000). S. cerevisiae expressing SARS-CoV PLpro, growth rescue. AID 485353; calls by dose curve; note: potency is the fitted concentration of half-maximal effect; 0% is about no effect; nearly all actives have a fitted effect of over 55% in size
Cycloheximide cs: counter-screen for Shiga toxin inhibitors: cycloheximide protein synthesis inhibition. AID 2314. max response, %. cell reporter, cycloheximide protein synthesis inhibition counterscreen. actives 12% (n = 300,000); in the data active = max response mostly above about 13%, no sharp cut-off; inactive = mostly below about 14%; note: read at 38.3 µM for the half of the compounds with a filed dose; 0% is about no effect
* = called active by the depositor; ? = inconclusive; . = not tested or not shown; ! = a repeat was not active; [ ] = another dose, or the depositor's remark. Unless noted, calls come from the whole dose curve; as a rule, active = well fitted curve in the direction sought with a large enough effect; inconclusive = small, poorly fitted or top-dose-only effect, or another doubt; inactive = no such curve, though single readings can be large; an effect the other way counts as inactive or inconclusive.

SMILES	Shiga inhibitor	LmPK inhibitor	NS1 function inh	Tb PYK inh	SARS PLpro yeast	Cycloheximide cs
Cc1ccc(-c2nc3cc(NC(=O)c4cc5ccccc5o4)ccc3o2)cc1Cl	.	.	.	2%	.	.
CCOC(=O)N1CCN(C(=O)CSCC(=O)Nc2nc(-c3ccccc3)cs2)CC1	30*	1%	-15%	-6%	9%	-2
O=C(Cc1ccccc1)Nc1sc2c(c1C(=O)Nc1ccc(Cl)cc1)CCCC2	38	.	.	-20%	.	31*!
COc1cccc(-c2cc3nc4c(c(NCC(C)(C)CN(C)C)n3n2)CCCC4)c1	-10	0%	4%	-1%	0%	-2
O=C(Nc1nc2ccccc2s1)c1cnccn1	53*	10µM*	-8%	-16%	-10%	32*
O=C(NCCc1ccccc1)c1ccc2c(c1)N(Cc1ccc(Cl)cc1)C(=O)CS2	.	.	.	10%	.	.
COc1ccc(-c2noc(-c3ccccc3Cl)n2)cc1OC	65*	-13%	-11%	4%	-1%	56*
Cc1ccc(SCC(=O)N2N=CCC2c2ccccc2)cc1 (centres undefined)	67	-1%	-10%	1%	-3%	24*
N/C(=N\OC(=O)c1cccc2ccccc12)c1ccccn1	95*	-20%	-74%	-9%	-5%	57*
COc1ccc(Nc2ncnc3c2cnn3-c2cc(Cl)ccc2C)cc1OC	.	.	.	-4%	.	.
COc1cc(N/N=C(\C)c2ccc(O)c(C)c2)nc(-c2ccccc2)n1	15	3%	2%	-5%	-3%	21
COc1ccc(NC(=O)COc2ccc(N(C)S(=O)(=O)c3ccc(Cl)cc3)cc2)cc1	.	.	.	-2%	.	.
COc1cccc(-n2cc3c(=O)n(C)c(=O)n(C)c3c2)c1	88	3%	-2%	-14%	-1%	24*
COc1cccc(N=Cc2c(O)c3ccccc3oc2=O)c1	35	1%	14%	-8%	0%	21*
Cc1c(C(=O)Nc2ccc(Br)cc2)cnn1C	130*	2%	-2%	-5%	-4%	78*
CCCn1nnc(NC(=O)c2cccc(OCC)c2)n1	130*	-5%	-12%	6%	-2%	45*
CCNC(=O)C/C(C)=N/NC(=O)C1CCCCC1	-3	-2%	11%	-3%	16%	-1
Cc1ccc(NNC(=O)c2cc(C(C)(C)C)nn2Cc2ccccc2)cc1	22	4%	-2%	4%	-3%	9
C/C(=N\NC(=O)c1ccncc1)c1cccc(NC(=O)c2ccc(Cl)s2)c1	77*	-12%	-34%	-4%	?	31*
Cc1nc2sc(-c3ccccc3)cc2c(=O)n1-n1cccc1	113*	-6%	-15%	-5%	-6%	42*
Cc1[nH]c2ccccc2c1N=Nc1ccc(F)cc1	45	-4%	.	4%	-28%	19*
Cc1ccc(NC(=O)c2ccc(C)cc2)cc1	.	.	.	1%	4%	.
O=C(N/N=C/c1cccnc1)c1ccccc1	59*	2%	3%	0%	0%	25*
S=C(NCC1CC1)N/N=C/c1ccccc1Cl	26*	-6%	-5%	2%	0%	3
O=S(=O)(NCc1ccc2c(c1)OCO2)c1ccc2oc3ccccc3c2c1	.	.	.	6%	.	.
SMILES	Shiga inhibitor	LmPK inhibitor	NS1 function inh	Tb PYK inh	SARS PLpro yeast	Cycloheximide cs
O=c1c2ccccc2nc(SCc2ccccc2F)n1C1CCCC1	-1	2%	1%	-13%	-12%	-3
Cc1ccc(NC(=O)c2ccco2)cc1C	84*	?	-156%	?	-34%	37*
O=C(NC1CCSc2ccccc21)c1cc(S(=O)(=O)N2CCOCC2)ccc1Cl (centres undefined)	.	.	.	4%	2%	.
S=C(NCCc1ccccc1)N/N=C/c1cccs1	.	.	.	0%	.	.
CCOC(=O)C1=C(COC(=O)COc2ccc(C(=O)CC)cc2)NC(=O)NC1C (centres undefined)	.	.	.	1%	1%	.
O=S(=O)(c1ccc(-c2csc(-c3cccnc3)n2)cc1)N1CCOCC1	-2	2%	.	0%	-2%	11
CCc1nn2c(=O)cc(COC(=O)c3ccc(NC(=O)CCc4ccccc4)cc3)nc2s1	.	.	.	0%	.	.
CCOc1ccc(NC(=O)Cn2cc(C(=O)c3ccc(C)c(C)c3)c(=O)c3cc(F)ccc32)cc1	.	.	.	4%	.	.
COc1ccccc1NS(=O)(=O)c1cc2c(cc1Cl)NC(=O)CO2	.	.	.	0%	.	.
COc1cccc(C(=O)NCC(=O)OCc2cc(=O)n3c(C)csc3n2)c1	.	.	.	-5%	.	.
C/C(=N\NC(=O)c1ccco1)c1cccc2ccccc12	16	0%	-6%	2%	0%	8
CC(=O)N1CCN(C(=O)c2cc(S(=O)(=O)N(C)Cc3ccccc3)ccc2Cl)CC1	.	.	.	-9%	3%	.
Cc1nc(-c2ccc(S(=O)(=O)Oc3ccccc3Cl)s2)cs1	33*	-4%	-4%	2%	0%	26*
CC(C)(C)C1COc2ccccc2N1C(=O)c1cccc(Cl)c1 (centres undefined)	2	7%	-3%	-14%	-1%	-4
CCN(c1ccccc1)S(=O)(=O)c1ccc(OC)c(NC(=O)Cc2ccc(F)cc2)c1	.	.	.	-2%	5%	.
Fc1ccc(Nc2cccc3nccnc23)cc1	47*	0%	4%	-3%	0%	22*
COc1cc(OC)cc(C(=O)Nc2ccc3nc4n(c(=O)c3c2)CCCCC4)c1	49*	0%	-9%	-2%	0%	46*
C[n+]1cccc(/C=C\c2ccc3cccc(O)c3n2)c1	.	.	-4%	.	.	.
CC1CCCN(CCCOc2ccc(Cl)cc2Br)C1 (centres undefined)	103*	-6%	-30%	-11%	-15%	37*
O=C(NCc1ccco1)c1cc2c(s1)CCCCC2	115*	-6%	-37%	-7%	-33%	57*
O=c1c2cccc(Cl)c2nc2n1Cc1ccccc1-2	28	-14%	-4%	-11%	-1%	18*
CNc1c([N+](=O)[O-])cnn1-c1ccccc1F	43	1%	3%	-1%	1%	41*
COc1cccc(C=NN(C)c2c([N+](=O)[O-])cc(C(F)(F)F)cc2[N+](=O)[O-])c1O	.	.	.	-4%	.	.
CC(=O)Nc1ccc2oc(-c3ccccc3Br)nc2c1	93*	6%	-147%	-3%	-34%	71*
